Measured values from PubChem BioAssay AID1220 (Sanford-Burnham Center for Chemical Genomics, 2008).
Among all 190,000 compounds or so, about 1,300 (0.68%) were called active. Only a selection was taken, and actives are over-represented in it overall. Values without a mark were called inactive. Rule as the data show it: active = inhibition above about 50%; inactive = the rest.

Biological target: Mannose-6-phosphate isomerase (Homo sapiens) (UniProt P34949)
Assay: MPI inhibition at elevated mannose 6-phosphate – biochemical, fluorescence intensity, high mannose 6-phosphate, primary screen (AID 1220)
Conditions: recombinant PMI enzyme, coupled fluorescence intensity; at 20 µM; hits give high values

Sequence of Mannose-6-phosphate isomerase (Homo sapiens) (P34949 whole entry, looked up): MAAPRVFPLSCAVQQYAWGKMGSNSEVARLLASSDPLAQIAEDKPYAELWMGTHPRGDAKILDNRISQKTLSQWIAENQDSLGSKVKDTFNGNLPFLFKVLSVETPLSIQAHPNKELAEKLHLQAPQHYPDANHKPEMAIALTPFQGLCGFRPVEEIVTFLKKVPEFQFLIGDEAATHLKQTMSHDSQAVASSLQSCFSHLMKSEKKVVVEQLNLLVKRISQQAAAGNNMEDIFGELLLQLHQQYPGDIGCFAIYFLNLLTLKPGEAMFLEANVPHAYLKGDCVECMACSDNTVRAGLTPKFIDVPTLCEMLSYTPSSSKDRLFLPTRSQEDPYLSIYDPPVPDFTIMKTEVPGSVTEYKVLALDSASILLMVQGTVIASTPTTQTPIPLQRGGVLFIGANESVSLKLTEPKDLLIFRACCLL

| SMILES | inhibition |
| --- | --- |
| CCOC(=O)c1c(-c2ccccc2)[nH]c2ccc(O)cc12 | 5.9% |
| CC1CCC(C(C)C)C(OC(=O)COC(=O)c2cc(O)ccc2N)C1 (configuration not stated) | 59.5% (active) |
| CN1C(=O)CC(N2CCC(C(N)=O)CC2)C1=O (configuration not stated) | -4% |
| Cc1ccc(Nc2nc3ccccc3c(=O)[nH]2)cc1C | -5% |
| CCOC(=O)C1Sc2ccccc2NC1=O (configuration not stated) | 36.5% |
| Oc1ccc(CN2CCCCC2)c2cccnc12 | 50.5% (active) |
| COc1ccc2nc(N3CCC(O)CC3)c(C#N)cc2c1 | 51.2% (active) |
| O=C(c1ccccc1)c1coc2c1C(=O)c1ccccc1C2=O | 30.7% |
| Cc1ccc(/C=C/C(=O)N2CC(=O)Nc3ccccc32)o1 | 1.3% |
| O=C(/C=C/c1ccco1)Nc1nc(-c2ccccn2)cs1 | 25.9% |
| COc1ccc(NC(=O)CCCN2C(=O)/C(=C\c3ccco3)SC2=S)cc1 | 13.4% |
| COc1ccccc1N/C=C1/Sc2cc(Cl)ccc2NC1=O | 3% |
| Cn1c(=O)[nH]c(=O)c2c1nc(N1CCCC1)n2CC(O)COc1ccccc1 (configuration not stated) | 3.3% |
| O=c1c2ccccc2c2ccccc2c(=O)n1-c1ccccc1 | -1.1% |
| COc1ccc2c(c1)CC/C(=C\C=C\c1ccccc1)C2=O | 52.8% (active) |
| O=C(CN1CCCCCC1)Nc1ccc(F)c(F)c1 | -9.6% |
| O=[N+]([O-])c1ccc(N2CCOCC2)cc1SCc1ccco1 | 68.5% (active) |
| Cc1ccc(-c2nnn(CC(=O)N(CC3CCCO3)C(C(=O)NCC3CCCO3)c3ccc(F)cc3)n2)o1 (configuration not stated) | 2.7% |
| CC(C)CN(C(=O)CN1CCN(c2ccc(O)cc2)CC1)c1c(N)n(CC(C)C)c(=O)[nH]c1=O | 52.3% (active) |
| O=S(=O)(NC1CCCCC1Sc1ncccn1)c1ccc(Cl)cc1 (configuration not stated) | -26% |
| COc1cc2c(cc1NC(=O)CSc1cccc[n+]1[O-])oc1ccccc12 | -6.2% |
| CCOC(=O)c1cccc(NC(=O)CCc2ccccc2)c1 | -0.6% |
| CN(C)N1C(N)=C(C#N)C(c2cccs2)C2=C1CCCC2=O (configuration not stated) | 33.2% |
| Cc1ccccc1NC(=O)CC(O)(C(F)(F)F)C(F)(F)F | -6% |
| COc1ccc2c(c1)CCc1cnc(N)nc1-2 | 60% (active) |

| SMILES | inhibition |
| --- | --- |
| S=C(Nc1ccc(Cl)c(Cl)c1)N1CCOCC1 | 10.9% |
| CCn1c(Cc2ccccc2)nnc1SCC(=O)c1cccc([N+](=O)[O-])c1 | 5.6% |
| COc1ccccc1NC(=O)CN1CCN(c2ccccn2)CC1 | -9% |
| COc1cc(/C=N/NC(=O)CC2(C)OCCCO2)ccc1OCc1ccc(Cl)cc1Cl | 51.1% (active) |
| CCn1c(N)nc2c1c(=O)n(C)c(=O)n2C | -1.8% |
| COc1cccc(CN(c2ccc3c(c2)CCC3)S(=O)(=O)c2ccc(-n3cnnn3)c(OC)c2)c1 | -3.4% |
| CC1Cc2nc(SCC(=O)N3CCCC3)n(C)c(=O)c2S1 (configuration not stated) | 9.6% |
| COc1cc(OC)c(Cl)cc1N | 44.9% |
| Cc1cccc(C)c1OCC(=O)Nc1nnc(C2CCCO2)s1 (configuration not stated) | 53.1% (active) |
| CCN(c1ccccc1)S(=O)(=O)c1ccc2[nH]cc(C(=O)N3CCOCC3)c(=O)c2c1 | 8.3% |
| Cc1ccc(C2NC(=O)NC3=C2CCc2ccccc23)cc1 (configuration not stated) | 40.5% |
| O=C(/C=C/c1ccc(Cl)cc1Cl)N1CCc2ccccc21 | -2.2% |
| CCOC(=O)c1c(C)nc2c(c1-c1ccccc1)C(=O)c1ccccc1-2 | -34.4% |
| Nc1nc(SCC(=O)NCCO)nc2sc3c(c12)CCCC3 | 5.1% |
| O=C(Cc1c(Cl)cccc1Cl)OCC(=O)N1CCc2ccccc2C1 | -1% |
| COc1cccc(N=Cc2ccc(O)cc2O)c1 | 52.5% (active) |
| N#CC1=C2SCN(c3ccccc3)CN2C(=O)CC1c1ccccc1Cl (configuration not stated) | -41% |
| COc1ccc(OCC(=O)N2CCN(c3cccc(C(F)(F)F)c3)CC2)cc1 | 15.4% |
| Cc1nn(-c2ccccc2)c2c1C1(C(=O)N(C)c3ccccc31)C(C#N)=C(N)O2 (configuration not stated) | 21.9% |
| CCN1C(=O)/C(=C\N2CCCCCC2)SC1=S | 7% |
| CC(C)[C@H](NC(=O)c1ccccc1)C(=O)OCc1nnc(-c2ccccc2)o1 | 3.9% |
| CCNc1nc(NCC)nc(C(=O)NN)n1 | -16.1% |
| COc1ccc(N)c2c1OCCC2=O | 59.8% (active) |
| O=c1cc(C(F)(F)F)nc(-c2ccccc2)[nH]1 | 0.9% |
| CC(=O)Nc1cccn(Cc2c(Cl)cccc2Cl)c1=O | 8.5% |

| SMILES | inhibition |
| --- | --- |
| NS(=O)(=O)c1ccc(CCNC(=O)COC(=O)/C=C/c2ccc(Cl)cc2)cc1 | 0.2% |
| Cc1ccc(S(=O)(=O)N2CCOCC2)cc1C(=O)Nc1ccccn1 | 4.2% |
| Cc1cc2n(n1)SC(Nc1cccc3ccccc13)N2 (configuration not stated) | 54.1% (active) |
| CN(Cc1ccccc1)c1ccc(S(=O)(=O)N2CCC(C(=O)O)CC2)cc1[N+](=O)[O-] | 10.6% |
| O=C(Nc1ccc2[nH]c(=O)[nH]c2c1)Nc1ccc(F)cc1F | 55.8% (active) |
| Cc1cc(N)ccc1NC(=O)c1ccccc1 | 12.9% |
| CC(=O)Cc1nsc(NC(=O)c2ccccc2)n1 | 6.4% |
| O=[N+]([O-])c1ccc(N2CCOCC2)cc1N1CCCCC1 | -3.2% |
| Cc1noc(C)c1COC(=O)CNC(=O)c1cccc(F)c1 | -11.8% |
| Oc1ccc(C=NC2CCCCC2)c(O)c1 | 29% |
| Cc1cc(Nc2ccc(F)cc2Cl)n2ncnc2n1 | 16.6% |
| CCn1ncc(Br)c1C(=O)Nc1ccc2c(c1)OCCO2 | 0.3% |
| Cc1ccsc1/C=C/c1ccc2cccc(O)c2n1 | -8.2% |
| Cn1c(=S)n(/N=C/c2ccc3c(c2)OCO3)c2ccccc21 | -3.6% |
| C=CCn1c(NC(=O)c2ccc(Br)o2)c(S(=O)(=O)c2ccccc2)c2nc3ccccc3nc21 | 50.8% (active) |
| CC(CCc1ccccc1)NC(=O)CN1CCc2ccccc2C1 (configuration not stated) | 3.9% |
| NC(=O)C1=C[C@H](c2ccc(C(F)(F)F)cc2)C[C@H](OCc2ccc(CO)cc2)O1 | 43.9% |
| CCS(=O)(=O)c1ccc(-c2csc(-c3ccccc3Cl)n2)c(Cl)c1Cl | 5.5% |
| Cc1csc(NC(=O)C2C3C=CC(O3)C2C(=O)O)n1 (configuration not stated) | 5% |
| COc1cccc(=O)c2c(C)n(-c3cc(C)cc(C)c3)c(C)c12 | 29.9% |
| CCOC(=O)N1CCN(Cc2ccccc2Cl)CC1 | 4.6% |
| COc1ccc(-c2csc(/C(C#N)=C\c3ccc(OC)c([N+](=O)[O-])c3)n2)cc1 | 3.4% |
| Cc1nc2ccc(C(C(F)(F)F)(C(F)(F)F)C(F)(F)F)cc2[nH]1 | 14.4% |
| O=C(Oc1c(Cl)cc(Cl)c2cccnc12)N1CCOCC1 | 1.1% |
| CCc1ccc(Nc2nnc(SCC(=O)Nc3sccc3C(N)=O)s2)cc1 | 11.1% |

| SMILES | inhibition |
| --- | --- |
| O=C(c1ccccc1F)N1CCN(c2ccc([N+](=O)[O-])c3ncccc23)CC1 | 38.3% |
| CCc1nc2ccccc2c(C(=O)Oc2cccc3cccnc23)c1C | 7.3% |
| Cc1nc2sccn2c1-c1csc(NCc2ccccc2)n1 | 34.1% |
| O=c1[nH]ncc(N2CCCCC2)c1Cl | 12.3% |
| O=C(Nc1ccccc1)c1cc2c(=O)c3ccccc3oc2nc1C(F)(F)F | 4.4% |
| Cc1oc(C(C)(C)C)c(CN2CCOCC2)c1C(=O)O | -2.9% |
| CCOC1(NC(=O)c2ccccc2)C(C)=CC(=O)C=C1C | 49.2% |
| O=[N+]([O-])c1cc(CN2CCCC2)c2cccnc2c1O | 44.4% |
| O=C1C(=C(O)c2ccccc2)C(=O)c2ccccc21 | -47.9% |
| CCOCCCNC(=O)c1cn(CC(C)C)c(=O)c2cc(OC)c(OC)cc12 | 22.8% |
| CC1SC(c2ccc(Cl)cc2)NC1=O (configuration not stated) | 7.4% |
| O=C(O)C1CCCCC1C(=O)Nc1ccccc1Cl (configuration not stated) | -0.8% |
| Cc1ccc(NCC(=O)N/N=C/c2cccc(Oc3ccccc3)c2)cc1 | 10.5% |
| Cc1cc2nccc(-c3ccccn3)n2n1 | -0.9% |
| O=C(N=Nc1ccc(NOC(=O)c2ccccc2Br)cc1)c1ccccc1O | 65.2% (active) |
| COc1ccc(C(=O)Oc2cccc3cccnc23)cc1[N+](=O)[O-] | 51.9% (active) |
| COc1ccc(Nc2n[nH]c(N)c2C(N)=O)cc1 | 1.4% |
| CC(C)(C)NC(=O)NC(=O)CN1CCN(c2ccc(O)cc2)CC1 | 62.6% (active) |
| Cc1ccc(NS(=O)(=O)c2ccc(Br)cc2)nc1 | 0.3% |
| COCCn1c(Br)nc2c1c(=O)n(C)c(=O)n2C | 0.3% |
| CC(C)(C)c1ccc2c(c1)N(CC(=O)O)C(=O)CO2 | -8.3% |
| CCCC(=O)OCCNc1cc(SCc2ccco2)c2nonc2c1[N+](=O)[O-] | 40.5% |
